Bioassay records as filed in PubChem.
uPA surface inh = blocks generation of uPA at the cell surface; cell surface uPA generation assay, qHTS; Potency, µM (top dose mostly 38.3 µM), actives largely listed as inhibitors; 330,000 tested, 0.31% active; AID 540303; active means well fitted inhibition curve with a large enough effect; inconclusive means small, poorly fitted or top-dose-only effect; inactive means no such curve, though single readings can be large or run the other way; tested in mouse RAW 264.7 cells; further: nearly all actives have a fitted effect of over 55% in size
Mito fusion act = inhibitors of mitochondrial division or activators of mitochondrial fusion; S. cerevisiae fusion-defective mutant growth rescue, CellTiterGlo 48 h; Potency, µM (doses to about 46.1 µM), hits mostly activators; 320,000 tested, 0.23% active; AID 485298; further: nearly all actives have a fitted effect of over 45% in size
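Yeast fusion mutant, YPEG (non-fermentable carbon), compound, 48 h at 37C non-permissive; CellTiterGlo added, 10 min RT, luminescence read. Rescued growth = division inhibition.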
a7 integrin act = activators of alpha7 integrin expression for muscular dystrophy; alpha7betagal myoblasts, beta-gal FDG fluorescence, 48 h; Potency, µM (highest dose often 38.3 µM), actives largely listed as activators; 350,000 tested, 0.064% active; AID 624291; further: nearly all actives have a fitted effect of over 60% in size
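Alpha7betagal+/- myoblasts (passage 13) were plated 16-24 hr, then exposed to compounds (1:260 dilution of DMSO stock) for 48 hours at 37C. After MPER lysis, β-galactosidase reporter activity was read as FDG fluorescence (ex 480/em 540) after 30 minutes.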
RORg inh = ROR gamma (mouse) transcription inhibition. P51450. Drosophila S2 Gal4-RORgamma UAS-luciferase reporter, 20 h. Potency, µM (series often up to 53.6 µM), most hits filed as inhibitors. 310,000 tested, 5.4% active. AID 2551; further: nearly all actives have a fitted effect of over 60% in size
Target sequence (P51450 whole entry, looked up, the tested form may be a part): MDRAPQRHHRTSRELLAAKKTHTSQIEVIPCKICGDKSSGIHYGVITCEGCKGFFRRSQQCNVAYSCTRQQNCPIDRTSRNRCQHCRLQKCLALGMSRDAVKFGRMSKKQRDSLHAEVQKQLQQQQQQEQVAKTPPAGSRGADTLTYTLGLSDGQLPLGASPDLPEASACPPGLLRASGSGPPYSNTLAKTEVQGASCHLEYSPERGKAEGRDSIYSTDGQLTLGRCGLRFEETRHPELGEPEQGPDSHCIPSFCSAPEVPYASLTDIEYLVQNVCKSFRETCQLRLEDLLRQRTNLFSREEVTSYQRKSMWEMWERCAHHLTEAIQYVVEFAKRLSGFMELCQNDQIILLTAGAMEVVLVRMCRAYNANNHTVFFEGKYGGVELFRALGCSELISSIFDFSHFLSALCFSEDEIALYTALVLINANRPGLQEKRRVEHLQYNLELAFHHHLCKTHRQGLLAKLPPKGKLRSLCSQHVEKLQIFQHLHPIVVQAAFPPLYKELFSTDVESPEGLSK
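Read-out: Photinus luciferase luminescence; inhibitors lower reporter signal. Insect Schneider cells with Gal4-ROR gamma fusion under metallothionein promoter, UAS reporter; 700 uM final copper sulfate induction, 20 hr, ambient temperature.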
Gal4-VP16 FLuc = inhibits Gal4-VP16 luciferase reporter, ROR gamma counter-screen | Drosophila S2 Gal4-VP16 UAS-luciferase, luminescence, 20 h | Potency, µM (titrated, usually from 53.6 µM), hits mostly inhibitors | 310,000 tested, 3.5% active | AID 2546;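 further: Gal4-VP16 expression switched on by copper sulfate through the metallothionein promoter; nearly all actives have a fitted effect of over 50% in size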
BCR signal inh = blocks chronic active B-cell receptor signaling; ABC-DLBCL IkBa-CBG/CBR reporter, luminescence ratio, 4 h; Potency, µM (titrated, usually from 46.1 µM), most hits filed as inhibitors; 340,000 tested, 0.05% active; AID 493014; active means well fitted inhibition curve with a large enough effect in the signal ratio, with a control signal flat, not every such curve was filed as active; inconclusive means small, poorly fitted or top-dose-only effect, or effect the other way, or a change in a side signal; the % refers to the signal ratio
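TMD8 human ABC-DLBCL cells with doxycycline-inducible IκBα–green luciferase fusion and unfused red luciferase, in 0.5% FBS medium; compounds up to 46 uM, 4 h at 37C. Green/red luminescence ratio, filter-overlap corrected, fitted to concentration-response curves.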
Numbers stand for hits; - = inactive; ? = inconclusive; . = no result given; [ ] = another dose, or the depositor's remark. In the library only some 5.5% were active in any assay of this set; here they are far more common. Unless noted, the call rests on the fitted dose curve; in most records, active means well fitted curve in the direction sought with a large enough effect; inconclusive means small, poorly fitted or top-dose-only effect, or another doubt; inactive means no such curve, though single readings can be large; an effect the other way counts as inactive or inconclusive.

SMILES	uPA surface inh	Mito fusion act	a7 integrin act	RORg inh	Gal4-VP16 FLuc	BCR signal inh
O=C(NCc1cccnc1)c1nc(-c2ccc(C(F)(F)F)cc2)no1	-	-	-	?	3.16µM	-
Nc1ccc2oc(-c3ccc4nc[nH]c4c3)nc2c1	-	-	-	?	?	?
CCc1ccc(NC(=S)NC2CC3CCCC(C2)N3Cc2ccccc2)cc1 (stereo not given)	-	-	-	7.08µM	4.47µM	?
O=C(NNC(=O)c1ncc(Cl)c(Cl)c1Cl)c1ccc(F)cc1	-	-	-	7.08µM	5.01µM	?
Cc1cc(NC(=O)c2ccc3c(c2)OCCO3)no1	-	-	-	10µM	7.08µM	?
CCC(=O)NC(=S)NNC(=O)c1ccc([N+](=O)[O-])cc1	-	-	-	?	-	-
COc1ccc(/C=C2\CCCC(C(=O)C(F)(F)F)=C2O)cc1OC	.	-	.	-	-	?
Cc1ccc(-n2nnnc2C(Cl)c2nnnn2-c2ccc(C)cc2)cc1	-	-	-	11.2µM	8.91µM	?
Cc1cccc(NC(=O)CNC(=O)c2ccc3nc[nH]c3c2)c1C	-	-	-	.	.	-
Cc1cc(OCCOc2cccc3cccnc23)cc(C)c1Cl	-	-	-	20µM	-	?
COc1ccc(C(=O)CCN2CCN(c3ccccc3OC)CC2)cc1	-	-	-	-	2.82µM	?
CC(=O)Nc1nc(=O)c2ccccc2s1	-	-	-	?	?	?
Cc1ccccc1OCCCn1c(=O)sc2ccccc21	-	-	-	2.8µM	10µM	?
CN(Cc1cc(=O)n2ccsc2n1)c1ccccc1	-	-	-	-	?	-
CCOC(=O)CCCCC(=O)c1[nH]c(=O)[nH]c1CSc1nnc2c3cc(Br)ccc3n(C)c2n1	.	-	.	5µM	?	-
CCOc1ccc2c(c1)C(C)=CC(C)(C)N2S(=O)(=O)c1ccc(C)cc1	-	-	-	3.98µM	?	?
O=C(Nc1ccc(N2CCN(C(=O)c3ccccc3F)CC2)cc1)c1cncc(Br)c1	-	-	12.6µM	-	-	?
CN(Cc1c(C(=O)N/N=C/c2cccc(O)c2)nnn1-c1nonc1N)c1ccccc1	-	-	-	-	-	?
COC(=O)c1ccc(C(NC(=O)OCc2ccccc2)/C(F)=C/[C@@H](C)C(=O)Nc2ccc(OC)cc2)cc1 (stereo not given in full)	.	.	.	20µM	?	.
N#CNC(=Nc1cccc(F)c1)SCc1ccccc1F	12.6µM	-	-	-[10 µM]	?	?
O=[N+]([O-])c1cc(Br)c(Nc2ccccc2)c([N+](=O)[O-])c1	?	-	-	?	12.6µM	?
CC1=C[C@@H](O)CC(C)(C)[C@@H]1/C=C/C(C)=C/C=C/C(C)=C/C=C/C=C(C)/C=C/C=C(C)/C=C/C1=C(C)C[C@H](O)CC1(C)C	.	.	.	-	-	.
O=C(NC(=S)NCc1cccnc1)c1ccccc1F	-	-	-	-	-	-
N#C/C(=C\c1c(N(Cc2ccccc2)Cc2ccccc2)nc2ccccn2c1=O)C(N)=O	-	-	-	?	7.1µM	?
CC(C)=CCN1CCN(Cc2cccn2-c2ncccn2)CC1CCO (stereo not given)	-	-	-	-	-	-
SMILES	uPA surface inh	Mito fusion act	a7 integrin act	RORg inh	Gal4-VP16 FLuc	BCR signal inh
COC(=O)c1ccc2c(=O)n(Cc3ccc(C(=O)NCCCN4CCC(C)CC4)cc3)c(=S)[nH]c2c1	-	-	?	?	?	?
Cc1cc(-c2csc(Nc3ccccn3)n2)ccc1F	-	-	-	1µM	?	?
Cc1cc2ncn(/N=C/c3ccc(-c4ccccc4)o3)c2cc1C	-	-	-	11µM	20µM	-
CCc1nnc(NC(=O)c2ccc(NC(=O)C(C)C)cc2)s1	-	-	-	-	-	-
Cn1c(=O)c(=O)n(C)c2cc(S(=O)(=O)N3CCCC3C(=O)NCc3cccs3)ccc21 (stereo not given)	-	-	-	-	-	-
Cc1ccc(N2C(=O)[C@@H]3[C@H](C2=O)C2CCCN2[C@@H]3C(=O)c2ccccc2)cc1 (stereo not given in full)	-	-	-	6.31µM	?	?
CC(C)(C)C(=O)NNC(=O)c1cc2sccc2s1	-	-	-	-	-	?
